{
  "source": "PubChem BioAssay (Tox21)",
  "note": "Inconclusive results are not listed. Where a call stands in place of a potency, no number is given. Calls of active or inactive are those of the source. The call rests on the fitted dose curve; in most records, active means well fitted cell-killing curve with a large enough effect in the repeat runs; inconclusive means weak or mixed curves, or effect the other way; inactive means flat fitted curve, though single readings scatter. Potency means the concentration at half of the fitted maximal effect.",
  "data": [
    {"assay": "qHTS RealTime-Glo MT Cell Viability Assay in HEK293 cells - 0 hour (AID 1224880); further: nearly all actives have a fitted effect of over 45% in size", "settings": "RealTime-Glo luminescence; series mostly up to 76.8 µM", "description": "U.S. Tox21 Program National Center for Advancing Translational Sciences [NCATS] NIH Chemical Genomics Center [NCGC] U.S. Environmental Protection Agency [EPA] National Institutes of Environmental Health Sciences [NIEHS] National Toxicology Program [NTP] U.S. Food and Drug Administration [FDA] Tox21 Assay Overview: Measure of cell viability is critical in the cell-base assay. Analysis of cell viability is necessary for the characterization of cell responses to cytotoxic drugs and environmental stress. A RealTime-Glo MT Cell Viability Assay to monitor cell viability in real time of continues cell culture during 40 hours of compound treatment was used to screen Tox21 10K library compounds in Hek293 cells. The RealTime-Glo MT Cell Viability Assay is a nonlytic, homogeneous, bioluminescent method to measure cell viability in real time using a simple, plate-based method. The assay involves adding NanoLuc luciferase and a cell-permeant prosubstrate to cells in culture. Viable cells reduce the proprietary prosubstrate to generate a substrate for NanoLuc luciferase. This substrate diffuses from cells into the surrounding culture medium, where it is rapidly used by the NanoLuc Enzyme to produce a luminescent signal. The signal correlates with the number of viable cells, making the assay well suited for cytotoxicity studies.\nTox21 Assay Protocol Summary: The mixture of Hek293 cell suspension and reagents were dispensed at 600cells/6 ul/well in 1536-well tissue culture treated black solid bottom plates using a Multidrop dispenser. After the assay plates were incubated at a 37 C/5% CO2 incubator for 5 hours, 23 nL of compounds dissolved in DMSO, positive and negative controls was transferred to the assay plate by a pintool work station. The plates were incubated at 37 C for 40 hours. The luminescence intensity were measured at 0h, 8h, 16h, 24h, 32h and 40h time points using ViewLux plate reader during compound treatment.", "values": [
      {"smiles": "Cc1[nH]cnc1C[C@H]1CCc2c(C)c3ccccc3n2C1=O", "Potency": "inactive"},
      {"smiles": "Cc1onc(-c2c(Cl)cccc2Cl)c1C(=O)N[C@@H]1C(=O)N2[C@@H]1SC(C)(C)[C@@H]2C(=O)O", "Potency": "inactive"},
      {"smiles": "N=C1N=C(N)c2cc3ccccc3cc21", "Potency": "inactive"},
      {"smiles": "CC(C)(C)NC(=O)[C@@H]1C[C@@H]2CCCC[C@@H]2CN1C[C@@H](O)[C@H](Cc1ccccc1)NC(=O)[C@H](CC(N)=O)NC(=O)c1ccc2ccccc2n1", "Potency": "inactive"},
      {"smiles": "[Cl][Au]([Cl])[Cl]", "Potency": "inactive"},
      {"smiles": "CCC(C)Nc1ccc(NC(C)CC)cc1", "note": "(stereo not given)", "Potency": "19.9 µM (active)"},
      {"smiles": "CCCCCCCCCOC(=O)c1ccc(O)cc1", "Potency": "inactive"},
      {"smiles": "CCCCCCCC(=O)[O-].CCCCCCCC(=O)[O-].[Zn+2]", "Potency": "inactive"},
      {"smiles": "CCCCCCCCCCCCCCCCCC[N+](C)(C)Cc1ccccc1", "Potency": "inactive"},
      {"smiles": "OCc1c[nH]c2ccccc12", "Potency": "inactive"},
      {"smiles": "NNC(=O)c1cccc(C(=O)NN)c1", "Potency": "inactive"},
      {"smiles": "NNc1nc(-c2ccc(N)cc2)cs1", "Potency": "inactive"},
      {"smiles": "CC(C)OC(=O)c1cc2c(OCC(O)CNC(C)(C)C)cccc2[nH]1", "note": "(stereo not given)", "Potency": "inactive"},
      {"smiles": "CCCCN(CCCC)c1ccc(C(=O)c2ccccc2C(=O)O)c(O)c1", "Potency": "inactive"},
      {"smiles": "C1CCCC1", "Potency": "inactive"},
      {"smiles": "CCCC/C=C/CCCCO", "Potency": "inactive"},
      {"smiles": "CNC(=O)c1ccccc1", "Potency": "inactive"},
      {"smiles": "O=Cc1cc(O)ccc1Br", "Potency": "inactive"},
      {"smiles": "CCC(C)(C)C1CCCCC1OC(C)=O", "note": "(stereo not given)", "Potency": "inactive"},
      {"smiles": "c1ccc(CSCc2ccccc2)cc1", "Potency": "inactive"},
      {"smiles": "Cc1cccc(N(C)C(=S)Oc2ccc3c(c2)C2CCC3C2)c1", "note": "(stereo not given)", "Potency": "inactive"},
      {"smiles": "N=C1N=C(N)c2ccccc21", "Potency": "inactive"},
      {"smiles": "O=C1C=CC(=O)N1", "Potency": "inactive"},
      {"smiles": "Nc1ccc2cc(S(=O)(=O)O)cc(O)c2c1N=Nc1ccccc1C(F)(F)F", "Potency": "inactive"},
      {"smiles": "Nc1ccc2c3c(cccc13)-c1ccccc1-2", "Potency": "inactive"},
      {"smiles": "Nc1c(Cl)cc(Cl)cc1Cl", "Potency": "inactive"},
      {"smiles": "CCOC(=O)/C=C(C)/C=C/C=C(C)/C=C/c1c(C)cc(OC)c(C)c1C", "Potency": "inactive"},
      {"smiles": "Oc1ccc(Cl)cc1Sc1cc(Cl)ccc1O", "Potency": "inactive"},
      {"smiles": "Cc1cc(C2CCCCC2)n(O)c(=O)c1", "Potency": "inactive"},
      {"smiles": "Cc1cc(O)c(Cl)c(C)c1Cl", "Potency": "inactive"},
      {"smiles": "O=C(O)c1cc(O)c2c(c1)C(=O)c1cccc(O)c1C2=O", "Potency": "inactive"},
      {"smiles": "CCc1cc(Cc2cc(CC)cc(C(C)(C)C)c2O)c(O)c(C(C)(C)C)c1", "Potency": "inactive"},
      {"smiles": "O=[N+]([O-])c1ccccc1Nc1ccccc1", "Potency": "inactive"},
      {"smiles": "COC(=O)C1=C(C)NC(C)=C(C(=O)OCCc2ccc(N3CCN(C(c4ccccc4)c4ccccc4)CC3)cc2)C1c1cccc([N+](=O)[O-])c1", "note": "(stereo not given)", "Potency": "inactive"},
      {"smiles": "CN(C)[C@@H]1C(=O)C(C(N)=O)=C(O)[C@@]2(O)C(=O)C3=C(O)c4c(O)cccc4C[C@H]3C[C@@H]12", "Potency": "inactive"},
      {"smiles": "O=C1c2c(O)ccc(Nc3ccc(CCO)cc3)c2C(=O)c2c([N+](=O)[O-])ccc(O)c21", "Potency": "inactive"},
      {"smiles": "Clc1ccccc1C(c1ccccc1)(c1ccccc1)n1ccnc1", "Potency": "inactive"},
      {"smiles": "O=C(Nc1ccc(Oc2ccc(Cl)cc2)c(Cl)c1)c1cc(I)cc(I)c1O", "Potency": "inactive"},
      {"smiles": "C=C(C)C(=O)OCC(O)COc1ccc(C(C)(C)c2ccc(OCC(O)COC(=O)C(=C)C)cc2)cc1", "note": "(stereo not given)", "Potency": "inactive"},
      {"smiles": "C/C(=C(/OCCOc1ccc(Cl)cc1)c1ccc(Cl)cc1Cl)n1ccnc1", "Potency": "inactive"}
    ]}
  ]
}
